rTrxR1 inhibitor = blocks rat thioredoxin reductase 1; O89049; recombinant rTrxR1, NADPH fluorescence consumption, selenite substrate; hit rate 1% among 390,000; Potency, µM (top dose mostly 114 µM), for inactives: at the highest dose activity change, negative = inhibition, hits mostly inhibitors; note: nearly all actives have a fitted effect of over 65% in size
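Rat TrxR1 (90 nM in the dispensed reagent) was pre-reduced with 400 uM NADPH for 5 min at room temperature, then incubated with compound for 15 min. After 400 uM selenite was added, NADPH fluorescence (Ex 340/Em 450 nm) was followed for 8 min.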
PLK1 PBD block = inhibitors of human PLK1 polo-box domain binding | P53350 | Plk1 PBD binding of FITC phosphopeptide, fluorescence polarization | Potency, µM, for the others: max response, negative = inhibition, usual class: inhibitors | hit rate 2.8% among 360,000; note: series mostly up to about 57 µM; nearly all actives have a fitted effect of over 65% in size
Sfp inh = blocks B. subtilis Sfp PPTase activity. Biochemical Sfp PPTase activity, qHTS. Potency, µM, without a hit: largest response in the series, negative = inhibition, most hits filed as inhibitors. Q9F4F7. hit rate 3.5% among 310,000;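 note: the enzyme is Sfp with the accession as filed and its product quenches rhodamine fluorescence; 0% = enzyme reaction without inhibitor and -100% = no enzyme wells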
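Fluorescence-quenching assay with 15 nM Sfp, 5 uM rhodamine-CoA and 12.5 uM BHQ-2-labelled ybbR peptide in pH 7.6 Hepes/MgCl2 buffer. Enzyme was pre-incubated with compound for 15 min at room temperature. Rate was taken from the 30-min fluorescence change (525/598 nm).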
VDR inhibitor = vitamin D3 receptor (human) inhibition. P11473. VDR-SRC2-3 peptide fluorescence polarization, 2 h. Potency, µM, inactives show max response, negative = inhibition, actives largely listed as inhibitors. hit rate 0.93% among 400,000. AID 504847
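FP read-out; VDR + SRC2-3 coactivator peptide; 23 nl compound by pintool; 2 h RT incubation; reagents held at 4 deg C, protected from light.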
mIDH1 inhibitor = blocks human mutant IDH1 R132H enzyme | O75874 | IDH1-R132H enzyme, NADPH consumption, diaphorase/resazurin fluorescence | Potency, µM (doses to about 76.6 µM), for inactives: top-dose activity change, negative = inhibition, usual class: inhibitors | hit rate 0.093% among 390,000; note: nearly all actives have a fitted effect of over 65% in size
Target sequence (O75874 whole entry R132H, stated change not applied): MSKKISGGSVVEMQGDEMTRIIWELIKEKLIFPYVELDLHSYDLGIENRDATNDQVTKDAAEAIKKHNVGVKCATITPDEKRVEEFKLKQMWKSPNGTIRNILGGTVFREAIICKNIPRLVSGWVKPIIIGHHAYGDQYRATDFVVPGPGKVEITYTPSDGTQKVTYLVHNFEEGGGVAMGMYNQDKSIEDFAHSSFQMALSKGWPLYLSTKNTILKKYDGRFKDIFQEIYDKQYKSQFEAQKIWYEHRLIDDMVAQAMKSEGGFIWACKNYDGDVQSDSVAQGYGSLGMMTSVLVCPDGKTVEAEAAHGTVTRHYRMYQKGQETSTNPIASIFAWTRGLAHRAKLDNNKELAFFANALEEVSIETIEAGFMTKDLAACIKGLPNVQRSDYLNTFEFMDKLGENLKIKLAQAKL
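IDH1-R132H (0.5 ug/mL) preincubated 30 min with compound, then NADPH (0.016 mM) and alpha-KG (2 mM) added; 80 min at RT, pH 7.5. Remaining NADPH coupled via diaphorase/resazurin to fluorescence (540/590 nm); concentration-response curves normalized to no-enzyme control.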
TrxR1 substrate = substrates of rat thioredoxin reductase 1. O89049. purified TrxR1 substrate turnover, NADPH consumption readout. Potency, µM (top dose mostly 114 µM), without a hit: at the top dose activity change, negative = substrate turnover. hit rate 0.01% among 390,000. AID 588456; note: nearly all actives have a fitted effect of over 50% in size
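Rat TrxR1, dispensed at 90 nM, was prereduced with 400 uM NADPH (final) for 5 min at ~22 deg C, then incubated with compound 15 min before 400 uM selenite. A first-read NADPH fluorescence drop versus no-compound background flagged substrates.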
* = called active by the depositor; ! = not active in a repeat; [ ] = another dose, or the depositor's remark. An excerpt weighted towards active compounds, which were near 5.2% of everything screened. Calls come from the whole dose curve; as a rule, active = well fitted curve in the direction sought with a large enough effect; inconclusive = small, poorly fitted or top-dose-only effect, or another doubt; inactive = no such curve, though single readings can be large; an effect the other way counts as inactive or inconclusive. Unless noted, % is set by controls: 0 for no effect and ±100 for the full control effect; potency is the fitted concentration of half-maximal effect.

`O=C(CN1CCN(C(=O)c2ccco2)CC1)N1CCc2[nH]c3ccccc3c2C1` gave rTrxR1 inhibitor inconclusive, PLK1 PBD block -26.1%, Sfp inh 35.5µM*, VDR inhibitor -7.1%, mIDH1 inhibitor -0.8% and TrxR1 substrate 3.6%.
Cc1ccc(-c2nnc(SC(C)C(=O)NCc3ccco3)n2C)cc1 (stereo not drawn) was read as rTrxR1 inhibitor 4.4% and TrxR1 substrate -4.9%.
For COc1ccc(CNC(=O)Nc2nc(C(N)Cc3ccc(C(F)(F)F)cc3)cs2)cc1 (stereo not drawn) the results were PLK1 PBD block -3.1%.
`Cc1ccc(COc2cccc(/C=N/NC(=O)c3nnn(-c4nonc4N)c3C)c2)cc1` gave rTrxR1 inhibitor 11.5%, PLK1 PBD block -13.8%, Sfp inh 4.2%, VDR inhibitor -17.2%, mIDH1 inhibitor 12.0% and TrxR1 substrate -4.3%.
`N#Cc1c(NC(=O)c2ccco2)sc2c1CCC2` gave rTrxR1 inhibitor inconclusive, PLK1 PBD block 29.9µM*, Sfp inh -3.9%, VDR inhibitor -10.1%, mIDH1 inhibitor -1.8% and TrxR1 substrate -14.2%.
O=C(O)/C=C/C(=O)Nc1ccc(C(=O)c2ccccc2)cc1 was read as rTrxR1 inhibitor 0.6%, PLK1 PBD block -9.2%, Sfp inh 0.9%, VDR inhibitor inconclusive, mIDH1 inhibitor -1.3% and TrxR1 substrate -14.4%.
For O=C(CN1CCCC1)OCCCC1CCCCC1 the results were rTrxR1 inhibitor 1.7%, PLK1 PBD block -6.3%, Sfp inh 6.7%, VDR inhibitor -5.7%, mIDH1 inhibitor 8.2% and TrxR1 substrate 2.6%.
For CC(C)CNC(=O)C1(C)CCCN1C(=O)c1cccnc1 (stereo not drawn) the results were PLK1 PBD block 4.2%.
Screening Nc1nc(=S)n(-c2ccccc2)[nH]1 returned rTrxR1 inhibitor 6.8%[57.1 µM], PLK1 PBD block 23.8µM*, Sfp inh 28.2µM*, VDR inhibitor -12.3%, mIDH1 inhibitor -1.5% and TrxR1 substrate 6.4%[57.1 µM].
Screening COc1ccc2ccc3c(c2c1)N=CC1(O3)N(C)c2ccccc2C1(C)C (stereo not drawn) returned rTrxR1 inhibitor -3.7%, PLK1 PBD block -23.9%, Sfp inh -3.7%, VDR inhibitor 50.1µM*, mIDH1 inhibitor 17.6% and TrxR1 substrate -20.6%.
For Clc1ccc(-c2nc3ccc(Cl)cn3c2Cc2cccc(Cl)c2)cc1 the results were PLK1 PBD block -12.5%.
For COc1ccccc1NC(=S)NC1CCCCC1 the results were rTrxR1 inhibitor -9.6%, PLK1 PBD block -29.4%, Sfp inh -20.0%, VDR inhibitor 2.1%, mIDH1 inhibitor 3.6% and TrxR1 substrate 0.4%.
For O=P(Cc1ccccc1)(c1ccccc1)c1ccccc1 the results were rTrxR1 inhibitor -5.2%, PLK1 PBD block -4.2%, Sfp inh -7.5%, VDR inhibitor -13.8%, mIDH1 inhibitor 3.6% and TrxR1 substrate -4.6%.
`NC(=S)NN=Cc1ccc(-c2ccc(S(=O)(=O)Nc3ncccn3)cc2)o1` gave rTrxR1 inhibitor 5.6%[57.1 µM], PLK1 PBD block 29.9µM*, VDR inhibitor -16.3%, mIDH1 inhibitor -2.5% and TrxR1 substrate 22.0%[57.1 µM].
`COc1cc(/C=C2/SC(=O)NC2=O)ccc1OC(=O)c1ccco1` gave rTrxR1 inhibitor -32.2%, PLK1 PBD block -19.5%, Sfp inh 5.8%, VDR inhibitor -4.1%, mIDH1 inhibitor -2.3% and TrxR1 substrate -19.5%.
Screening COc1ccc(Cl)cc1NC(=O)CN(C)C(=O)c1ccc(-n2nc(C)cc2C)cc1 returned rTrxR1 inhibitor 1.7%, PLK1 PBD block -1.9%, VDR inhibitor -14.7%, mIDH1 inhibitor 5.7% and TrxR1 substrate -0.8%.
`CCCCC1=CC2=C(c3ccco3)C(=O)C(C)(OC(=O)c3ccc(OC)cc3)C(=O)C2=CN1C1CCCCC1` (stereo not drawn) gave rTrxR1 inhibitor -27.7%, PLK1 PBD block -18.4%, Sfp inh 56.2µM*!, VDR inhibitor inconclusive, mIDH1 inhibitor -9.5% and TrxR1 substrate -8.1%.
For CCc1nnc(NS(=O)(=O)c2ccc(NC(=S)NC(=O)/C=C/c3ccc(F)cc3)cc2)s1 the results were rTrxR1 inhibitor 50.1µM*, PLK1 PBD block 16.8µM*, Sfp inh 11.4%, VDR inhibitor inconclusive, mIDH1 inhibitor -14.5% and TrxR1 substrate -13.2%.
For COc1cccc(F)c1C(C[N+](=O)[O-])c1c(N)n(C)c(=O)n(C)c1=O (stereo not drawn) the results were rTrxR1 inhibitor inconclusive, PLK1 PBD block -1.8%, Sfp inh -3.1%, VDR inhibitor 79.4µM*, mIDH1 inhibitor -9.6% and TrxR1 substrate -1.0%.
For CCc1ccc(N=C2NC(=O)/C(=C/c3cc(Br)c(OCC(=O)O)c(OC)c3)S2)cc1 the results were rTrxR1 inhibitor -23.8%, PLK1 PBD block 29.9µM*, Sfp inh 1.7%, VDR inhibitor inconclusive, mIDH1 inhibitor -28.6% and TrxR1 substrate -14.4%.
Screening O=C(Nc1ccc(Cl)cc1)OCCn1nnnc1C(c1ccccc1Cl)N1CCOCC1 (stereo not drawn) returned rTrxR1 inhibitor -13.3%, PLK1 PBD block 21.2µM*, Sfp inh 1.4%, VDR inhibitor inconclusive, mIDH1 inhibitor 6.1% and TrxR1 substrate -16.0%.
O=C(O)c1ccccc1CSC1=NCCS1 was read as rTrxR1 inhibitor 33.3%, PLK1 PBD block 16.8µM*, Sfp inh inconclusive, VDR inhibitor -23.1%, mIDH1 inhibitor 3.1% and TrxR1 substrate 2.5%.
Screening COc1ccc(CN2C(=O)c3ccccc3C2C(=O)NC2CCC(C)CC2)c(OC)c1 (stereo not drawn) returned rTrxR1 inhibitor -32.7%, PLK1 PBD block 23.8µM*, Sfp inh 8.3%, VDR inhibitor -12.9%, mIDH1 inhibitor -3.1% and TrxR1 substrate -9.0%.
O=[N+]([O-])c1ccccc1-c1ccc(CN2CCN(c3ccccc3)CC2)o1 was read as rTrxR1 inhibitor -5.5%, PLK1 PBD block -7.8%, Sfp inh inconclusive, VDR inhibitor -17.7%, mIDH1 inhibitor -10.3% and TrxR1 substrate 7.0%.
Cc1ccc2cccc(NC(=S)NC(=O)c3ccccc3)c2n1 was read as rTrxR1 inhibitor 2.4%, PLK1 PBD block -1.5%, Sfp inh inconclusive, VDR inhibitor 2.4%, mIDH1 inhibitor -6.0% and TrxR1 substrate 7.3%.
`CCC1C(C#N)=C(SCC(N)=O)NC2=C1C(=O)CC(C)(C)C2` (stereo not drawn) gave rTrxR1 inhibitor 4.0%[57.1 µM], PLK1 PBD block 26.7µM*, Sfp inh 8.5%, VDR inhibitor -10.3%, mIDH1 inhibitor 1.8% and TrxR1 substrate -3.6%[57.1 µM].
Cc1oc(-c2ccc(-c3ccccc3)cc2)nc1CN(C)C1CCOC1 (stereo not drawn) was read as rTrxR1 inhibitor -13.3%, PLK1 PBD block 23.8µM*, Sfp inh 3.3%, VDR inhibitor -20.5%, mIDH1 inhibitor 0.0% and TrxR1 substrate -0.8%.
For Cc1snc2sc(C(=O)c3ccc(F)cc3)c(N)c12 the results were rTrxR1 inhibitor 12.3%, PLK1 PBD block 0.7%, Sfp inh 39.8µM*, VDR inhibitor -8.4%, mIDH1 inhibitor 3.9% and TrxR1 substrate 0.5%.
